Data taken from PubChem BioAssay (NCI).
About 83,000 compounds went through this panel and 20% of them were active in at least one assay; those are over-represented in the sample as a whole.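 Percent growth is the endpoint: 0 to 100 indicates growth inhibition (40 means 60% inhibition), 0 means no net growth, and negative values indicate cell death.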 A number with no mark means an inactive call. Activity calls are given as the source filed them. How the source made its calls: active means growth percent below 10; inactive means the rest.

System: NCI-H23 lung
Assay: NCI-60 one-dose screen, 48 h (100 = growth as untreated, 0 = no growth, -100 = all killed)
Conditions: 10 µM unless noted

Compared with `O=C(OCc1nc2nc(Cl)nc(N3CCOCC3)c2[nH]1)n1ccnc1`, `CN1CCN(c2cnc(C(=O)Nc3cc(F)cc4cccnc34)cn2)CC1` is lower in growth: 40.7% for the first, 39.6% for the second.

Compared with `CCCCCN1C=C/C(=C\C(=O)N(C)c2cccc3ccccc23)c2ccccc21`, `CS(=O)(=O)c1ccc(-c2cc3c(oc2=O)-c2ccccc2OC3O)cc1` (centres undefined) is higher in growth: 81.4% for the first, 90.3% for the second.

First: COc1cc2nc(-c3ccc(C#N)cc3)[nH]c(=O)c2cc1OC
Second: COc1cc(-c2nc3occn3c2-c2ccnc(NCCNS(=O)(=O)c3ccc(Cl)cc3)n2)ccc1F
The growth of the first is higher: 104% for the first, 92.2% for the second.

Going from `CCCCCCN(C)Cc1ccc(OCCOc2ccc(CN(C)CCCCCC)cc2)cc1` to `CCCCCCCCCCCCCCCCCCOc1ccccc1N`, the growth rises from 11% to 87.8%.

Going from `Cc1nc2sc(C(=O)Nc3ccccc3)c(N)c2cc1C(=O)c1ccc(C(F)(F)F)cc1` to `Nc1c(C(=O)Nc2cccc3ccncc23)sc2nc3c(cc12)C(=O)CCC3`, the growth falls from 93.5% to 58.1%.

Compared with `S=c1[nH]cccc1-c1nnc2n1Nc1nc3ccc(Cl)cc3cc1CS2`, `O=C(Nc1nc2ccc(C(=O)N3CCN(c4ccc(Cl)c(Cl)c4)CC3)cc2s1)c1ccc(NCCc2ccccc2)c([N+](=O)[O-])c1` is higher in growth: 92% for the first, 93.3% for the second.

First: CC(C)Cc1ccc(C(C)C(=O)NCc2c[nH]c3ccc(Cl)cc23)cc1 (centres undefined)
Second: Fc1ccccc1CSc1ncnc2nc[nH]c12
The growth of the first is lower: 98% for the first, 110% for the second.

Going from `Cc1c([N+](=O)[O-])cc(C(C)(C)C)cc1[N+](=O)[O-]` to `Nc1c(Cl)cc([N+](=O)[O-])cc1Br`, the growth falls from 97.4% to 93%.

Compared with `CCCOc1nc(SCCC)nc2c1cnn2-c1ccccc1`, `C=C(C)[C@H]1CC/C(C)=C/CC[C@]2(C)O[C@H]2CC/C(COC(=O)[C@@H](OC(C)=O)[C@H](NC(=O)c2ccccc2)c2ccccc2)=C\[C@@H]1O` is higher in growth: 93.8% for the first, 98.5% for the second.

With `NC(=O)CN1CCN(c2ccccc2Cl)CC1` the growth was 99.7%.

With `Cn1c(COC(=O)NCCN2CCOCC2)nc2c(N3CCOCC3)nc(-c3ccccc3)nc21` the growth was -48.2% (active).
`O=C1c2cccnc2C(=O)c2nc3cc(N4CCN(C5CC5)CC4)ccc3nc21` was tested, and the growth was -56.5% (active).
`CC(=O)OCC(=O)C1(O)C(C)CC2C3C=C(C)C4=Cc5c(cnn5-c5ccccc5)CC4(C)C3C(O)CC21C` (centres undefined) was tested, and the growth was 8.49% (active).
With `Cc1n[nH]c(C)c1-c1c(C)n[nH]c1C` the growth was 8.62% (active).
In the case of `C(=C\c1n(Cc2ccc3ccccc3c2)c(-c2ccccc2)c(-c2ccccc2)[n+]1Cc1ccc2ccccc2c1)/c1ccccc1`, the growth is reported as -80.2% (active).
